ClpP mod = qHTS Assay for Activators of ClpP. ATP-dependent Clp protease proteolytic subunit (Bacillus subtilis (strain 168)), P80244. purified B. subtilis ClpP, FRET peptide cleavage, 20 min. Potency, µM (titrated, usually from 57.5 µM), for the others: at the highest dose activity change, negative = active. 1.9% of 340,000 active. AID 651965, 2013; active means well fitted falling curve with a large enough effect; inconclusive means small, poorly fitted or top-dose-only effect; inactive means no such curve, though single readings can be large or run the other way; further: potency means the concentration at half of the fitted maximal effect; the source files actives as falling curves though it sought activators and does not explain the sign; nearly all actives have a fitted effect of over 65% in size
Target sequence (P80244 whole entry, looked up): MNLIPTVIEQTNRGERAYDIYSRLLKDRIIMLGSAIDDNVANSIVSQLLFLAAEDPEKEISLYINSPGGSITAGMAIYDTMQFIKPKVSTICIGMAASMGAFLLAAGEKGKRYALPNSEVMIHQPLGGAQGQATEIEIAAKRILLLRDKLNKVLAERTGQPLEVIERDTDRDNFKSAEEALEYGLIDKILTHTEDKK
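Purified B. subtilis ClpP, 10 microg/mL final in Tris/HCl pH8 with KCl, BSA, glycerol and Tween-20, cleaved an Abz/nitrotyrosine-quenched decapeptide. Fluorescence (ex 320, em 430) was read at 0 and 20 min at room temperature. Delta was normalized to 5.8 microM ADEP and DMSO/no-enzyme controls.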
Sfp PPTase inh = inhibitors of Bacillus subtilis Sfp phosphopantetheinyl transferase. Biochemical Sfp PPTase activity, qHTS. Q9F4F7. Potency, µM, inactives show largest response in the series, negative = inhibition, actives largely listed as inhibitors. 3.5% of 310,000 active;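 further: the enzyme is Sfp with the accession as filed and its product quenches rhodamine fluorescence; potency means the concentration at half of the fitted maximal effect; 0% = enzyme reaction without inhibitor and -100% = no enzyme wells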
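Sfp 15 nM + cpd, 15 min RT; start w/ rhodamine-CoA 5 uM, BHQ-2-YbbR 12.5 uM (final); 50 mM Hepes pH 7.6, 10 mM MgCl2, 0.01% NP-40, 0.01% BSA; read 525/598 nm at 0 and 30 min.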
uPA generation = blocks generation of uPA at the cell surface; cell surface uPA generation assay, qHTS; Potency, µM (highest dose often 38.3 µM), without a hit: at the top dose activity change, negative = inhibition, hits mostly inhibitors; 0.31% of 330,000 active; active means well fitted inhibition curve with a large enough effect; inconclusive means small, poorly fitted or top-dose-only effect; inactive means no such curve, though single readings can be large or run the other way; tested in mouse RAW 264.7 cells; further: potency means the concentration at half of the fitted maximal effect; on the % scale 0 is the no-effect control and ±100 the full control effect; nearly all actives have a fitted effect of over 55% in size
TCR activator = activators of T cell receptors; primary human leukocytes, anti-CD3, IL-2 HTRF, 48 h; Potency, µM (top dose mostly 9.22 µM), inactives show top-dose activation of IL-2 secretion, hits mostly activators; 330,000 tested, under 10 active; further: % of control where 0% means no effect
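HTRF read-out of IL-2 secretion: europium cryptate donor excited at 320nm, d2 acceptor emission at 665nm. Cells were primary human leukocytes incubated 48 hr with compounds and a-CD3 beads, supplying TCR signal only.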
* = called active by the depositor; u = inconclusive; x = not tested or not shown; [ ] = dose if it differs, or a comment. Sampled rows, rich in hits. Any-hit rate of the full collection: about 4.2%. Unless noted, the call rests on the fitted dose curve; in most records, active means well fitted curve in the direction sought with a large enough effect; inconclusive means small, poorly fitted or top-dose-only effect, or another doubt; inactive means no such curve, though single readings can be large; an effect the other way counts as inactive or inconclusive.

SMILES | ClpP mod | Sfp PPTase inh | uPA generation | TCR activator
Cc1ccc(C(=O)Nc2cc(Cl)ccc2N2CCCCC2)s1 | u | -4.7% | 11.1% | 17.7%
O=C1CC(C(=O)Nc2ccccc2)C2(CCCCC2)O1 (centres undefined) | 0.9% | 5.9% | -2.9% | -2.5%
NC(=O)CSCc1nc2ccccc2s1 | 1.0% | 56.2µM* | 3.1% | 2.1%
O=C(NC1CC(=O)N(c2ccc(F)cc2)C1)c1ccc(S(=O)(=O)N2CCCCC2)cc1 (centres undefined) | 0.5% | x | x | x
Cc1ccc2c(c1)C(=O)C(=O)N2CCOc1ccccc1 | x | -5.1% | -2.4% | 4.3%
N#C/C(=N\Nc1c(Cl)cccc1Cl)C(=O)NN | 15.8µM* | 4.3% | -3.9% | 1.3%
COC(=O)CC1C(=O)NCCN1C(=S)Nc1cc(C)cc(C)c1 (centres undefined) | 0.6% | -1.7% | 4.6% | 0.5%
CC(Oc1ccc(-c2ccccc2)cc1)C(=O)N1CCOCC1 (centres undefined) | 25.1µM* | 12.1% | 0.1% | -20.8%
CCOC(=O)c1ccc(NC(=O)Cc2ccc(-n3c(CC)nc4cccnc43)cc2)cc1 | -0.5% | x | x | x
COc1ccc(-c2csc3ncnc(N4CCN(c5cccc(Cl)c5)CC4)c23)cc1 | -27.8% | 2.2% | 11.2µM* | 2.3%
CCOc1ccccc1C(=O)N/N=C/c1cccc2cccnc12 | -0.8% | 89.1µM* | -6.7% | 5.1%
N#Cc1ccc2c(c1)C[C@]1(c3ccsc3)Oc3c(c(=O)oc4ccccc34)C2O1 | x | -16.0% | x | x
O=C1NC(=O)/C(=C/c2ccc(-c3cc(C(=O)O)ccc3Cl)o2)S1 | -11.0% | 31.6µM* | -9.5% | x
O=C(c1ccc(F)cc1)N1CCCC(C(=O)N2CCN(c3ccccc3)CC2)C1 (centres undefined) | 28.2µM* | 4.3% | 5.8% | -1.2%
CCOc1ccc2[nH]c(=O)c(CN(CCO)C(=O)c3ccc(Br)cc3)cc2c1 | 31.6µM* | -15.2% | -3.0% | 1.6%
CCNC(=O)/C(C#N)=C/c1c(N2CCN(c3ccc(OC)cc3)CC2)nc2c(C)cccn2c1=O | x | -6.5% | -8.5% | -3.5%
CN(C)CCCNc1cc(O)c2ncccc2c1 | x | x | 3.98µM* | -1.6%
CCCC(=O)Nc1ccccc1OCc1cc(=O)n2cc(C)ccc2n1 | 28.2µM* | x | x | x
CCN1c2ccccc2-c2nc(SCC(=O)Nc3c(C)cc(C)cc3C)ncc2S1(=O)=O | -13.5% | x | x | x
CCn1c2c(c3cc(Br)ccc31)CCC/C2=N\O | -3.7% | -3.3% | x | 6.0%
CCc1ccc2[nH]c(=O)c(C(c3nnnn3CCOC)N3CCN(c4ccccc4)CC3)cc2c1 (centres undefined) | u | 31.6µM* | 0.0% | -26.8%
O=C(Nc1ccc(Cl)c(S(=O)(=O)N2CCCCC2)c1)C1=COCCO1 | 14.1µM* | x | 5.6% | -27.7%
O=C(/C=C/c1cccc(O)c1)c1ccc(N2CCOCC2)cc1 | -0.9% | -2.9% | 10µM* | -2.7%
O=C(Nc1ccccc1-c1nnc(SCc2ccccc2Cl)o1)c1ccccc1 | 20µM* | 13.0% | x | -0.3%
Cc1ccc2c(c1)N(C(=O)Nc1cccc3c1CCCC3)CC(C)O2 (centres undefined) | -6.0% | x | x | x
SMILES | ClpP mod | Sfp PPTase inh | uPA generation | TCR activator
Cc1cc(C)c2nc(-c3ccccn3)cc(C(=O)NCc3ccco3)c2c1 | u | 56.2µM* | 3.5% | -2.8%
Cc1ccc(Cn2ccc(NC(=O)CCSc3nc(-c4ccco4)cc(C(F)(F)F)n3)n2)cc1 | -3.0% | 19.9% | -3.3% | 3.0%
CC(=O)c1ccc(NC(=O)C2C3C=CC(O3)C2C(=O)O)cc1 (centres undefined) | x | 11.4% | 2.4% | 3.8%
Cc1ccc(Nc2nc(NCc3ccco3)nc3nccnc23)c(C)c1 | -0.3% | x | x | x
CC(=O)c1c(O)cccc1O | x | 25.1µM* | x | x
O=C(Nc1ccn(Cc2c(F)c(F)cc(F)c2F)n1)c1cccc(Cn2cc([N+](=O)[O-])cn2)c1 | 0.7% | 31.6µM* | x | -3.3%
O=C(CSc1nnc(Nc2ccccc2)s1)NCC1CCCO1 (centres undefined) | -0.2% | x | 9.3% | -8.3%
CC(C)NC(=O)Nc1cccc2c1O[C@H](CN(C)C(=O)NC1CCCCC1)[C@H](C)CN([C@H](C)CO)C2=O | u | x | 6.1% | -3.4%
O=C(Nc1ccc(-c2nc3cc(Cl)ccc3o2)cc1)C1CCCO1 (centres undefined) | 28.2µM* | 3.4% | x | 4.9%[46.1 µM]
CC(C)NC(=O)c1ccc(-c2ccc(F)c(F)c2)c2ccoc12 | 4.3% | x | x | x
COc1ccc(C(=O)Nc2ccccc2C(=O)Nc2ccccn2)cc1 | x | 11.2% | -12.8% | 0.1%
COc1ccc(NC(=O)CCCn2cnc3ccccc3c2=O)cc1 | 0.0% | 50.1µM* | -6.6% | 5.9%
O=C(CN1CC(=O)Oc2ccccc21)NCc1ccco1 | -16.0% | 56.2µM* | -7.4% | 1.5%
Cc1ccc2oc(-c3cc(NC(=O)c4ccco4)ccc3Cl)nc2c1 | -24.3% | x | x | x
CN(C)S(=O)(=O)c1ccc(NC(=O)COc2cccc3c2OC(C)(C)C3)cc1 | 1.2% | x | -5.4% | -5.2%
COc1ccccc1NC(=O)Cn1c(=O)n(CC2CCC(C(=O)NCCc3ccccc3)CC2)c(=O)c2ccccc21 (centres undefined) | -1.3% | x | x | x
C=CC(C)(C)c1c2c(c(O)c3c(=O)c4ccc(O)c(O)c4oc13)C=CC(C)(C)O2 | x | 11.3% | x | x
O=C(CN1CCCC1)Nc1cc(F)ccc1F | -1.3% | 11.2% | 19.9% | 0.8%
COc1ccc(C(=O)NC(=S)Nc2ccccc2N2CCOCC2)cc1[N+](=O)[O-] | 0.6% | -7.3% | -8.5% | 2.5%[46.1 µM]
Cc1cccc(NC2=CC(c3cccc(Br)c3)N(c3cccc(C)c3)C2=O)c1 (centres undefined) | 0.4% | x | x | x
Clc1ccc(CO/N=C/c2c(-c3ccccc3)nc3n2CCS3)c(Cl)c1 | 35.5µM* | -12.8% | 1.8% | 1.9%
COc1ccc(NS(=O)(=O)c2cc(NC(=O)c3cncc(Br)c3)ccc2OC)cc1 | 28.2µM* | x | 1.5% | -3.2%
COc1ccc(NC2c3ccccc3C(=O)N2Cc2ccco2)cc1OC (centres undefined) | 0.1% | -1.6% | 0.9% | 4.1%
O=C(O)CSc1nnc2c(n1)[nH]c1ccccc12 | x | 50.1µM* | 0.3% | 2.1%

High-throughput results deposited in PubChem by National Center for Advancing Translational Sciences (NCATS).
